According to PubChem BioAssay AID720504 (National Center for Advancing Translational Sciences (NCATS), 2013):
The campaign covered roughly 360,000 compounds. About 10,000 (2.8%) were called active. Not shown: some 4% with an inconclusive outcome. Calls follow the shape of the dose curve; as a rule, active = well fitted inhibition curve with a large enough effect; inconclusive = small, poorly fitted or top-dose-only effect; inactive = flat fitted curve, though single readings scatter. This excerpt belongs to a sample that is enriched for actives.

These compounds were tested against Serine/threonine-protein kinase PLK1 (Homo sapiens) (UniProt P53350) (assay: qHTS for Inhibitors of PLK1-PDB (polo-like kinase 1 - polo-box domain): Primary Screen). Conditions: Plk1 PBD binding of FITC phosphopeptide, fluorescence polarization.
% is scaled to controls: 0 for no effect and ±100 for the full control effect; potency is read from the fitted curve at half-maximal effect.
Also: nearly all actives have a fitted effect of over 65% in size.
For max response, negative = inhibition in this document: series mostly up to about 57 µM.

Serine/threonine-protein kinase PLK1 (Homo sapiens), sequence (P53350 whole entry, looked up, the tested form may be a part): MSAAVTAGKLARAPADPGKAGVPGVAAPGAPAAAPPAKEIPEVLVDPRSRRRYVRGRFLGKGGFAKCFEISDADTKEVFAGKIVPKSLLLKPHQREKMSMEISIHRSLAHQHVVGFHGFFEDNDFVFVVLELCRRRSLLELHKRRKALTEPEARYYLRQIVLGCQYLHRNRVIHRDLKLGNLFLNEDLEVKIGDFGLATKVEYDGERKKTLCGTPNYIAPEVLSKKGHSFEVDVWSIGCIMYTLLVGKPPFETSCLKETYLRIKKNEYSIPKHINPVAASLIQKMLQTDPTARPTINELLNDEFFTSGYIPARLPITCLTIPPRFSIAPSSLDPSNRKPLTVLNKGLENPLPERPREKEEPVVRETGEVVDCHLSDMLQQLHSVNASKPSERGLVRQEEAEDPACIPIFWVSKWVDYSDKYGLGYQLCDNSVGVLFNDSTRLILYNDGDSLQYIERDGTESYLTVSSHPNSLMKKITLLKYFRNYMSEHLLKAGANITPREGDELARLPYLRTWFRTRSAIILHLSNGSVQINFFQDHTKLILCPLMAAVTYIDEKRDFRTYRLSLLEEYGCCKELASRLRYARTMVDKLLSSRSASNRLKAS

Row | SMILES | max response, negative = inhibition | Potency
1 | CCn1c(COc2ccc(OC)cc2)nnc1SCC(=O)Nc1cc(OC)ccc1OC | -3.02% (inactive) | 
2 | COc1ccc(CCCc2nnc(SCc3nc4ccccc4c(=O)[nH]3)n2C)cc1 |  | 3.77 µM (active)
3 | CSCCC(NS(=O)(=O)c1ccccc1F)C(=O)N1CC=C(c2ccccc2)CC1 (centres undefined) | 0.274% (inactive) | 
4 | CCOC(=O)c1cnc(SCC(=O)NCc2ccco2)nc1N | -1.79% (inactive) | 
5 | CC(=O)Nc1ccc(S(=O)(=O)Nc2ccc(N3CCCCC3)cc2)cc1 | -2.92% (inactive) | 
6 | O=C(NCc1cccnc1)c1ccc2nc([C@@H]3O[C@H](CO)[C@H](O)[C@H](O)[C@H]3O)[nH]c2c1 | -4.09% (inactive) | 
7 | Cc1cc(C)c(-c2c(O)c3ccccc3n(C)c2=O)c(C)c1 | -5.02% (inactive) | 
8 | Cc1nc2c(OCc3ccc(Cl)cc3)cccn2c1N(C)Cc1cccs1 | -7.96% (inactive) | 
9 | Cc1ccc(Cl)c(OCC(=O)NN2CCN(C)CC2)c1 |  | 23.8 µM (active)
10 | CCOc1ccc(OCC)c(NC(=O)CN(C)S(=O)(=O)c2cccc3nsnc23)c1 |  | 29.9 µM (active)
11 | Cc1cccc(-c2cnc(C(O)c3ccc4ccccc4c3)[nH]2)c1 (centres undefined) | -0.198% (inactive) | 
12 | Cc1ccc(S(=O)(=O)N2CCN(CC(=O)N/N=C/c3ccc(Br)s3)CC2)cc1 | -1.96% (inactive) | 
13 | Cc1cccc(C)c1NC(=O)COC(=O)c1c(C)nn(-c2ccccc2)c1C | 2.85% (inactive) | 
14 | COc1ccc(S(=O)(=O)N2CCC(C(=O)NCCC(=O)Nc3ccccc3OC)CC2)cc1 | 2.5% (inactive) | 
15 | COc1cc(/C=C(\C#N)C(=O)Nc2ccc3ccccc3c2)c([N+](=O)[O-])cc1OC | -1.73% (inactive) | 
16 | Nc1cc(=O)n(Cc2ccccc2)c(=O)n1Cc1ccccc1 | -11.9% (inactive) | 
17 | Cc1ccn(CC(=O)NC2CCCN(Cc3ccccc3F)C2)n1 (centres undefined) | -1.67% (inactive) | 
18 | COCCCNC(=O)Cn1c(=O)n(Cc2ccccc2Cl)c(=O)c2cc(OC)c(OC)cc21 |  | 29.9 µM (active)
19 | COc1cccc(N2C(=O)CC(N3CCc4ccccc4C3)C2=O)c1 (centres undefined) | -2.65% (inactive) | 
20 | CCOC(=O)C1(CCOc2ccccc2)CCN(Cc2cc(OC)cc(OC)c2)CC1 | -2.45% (inactive) | 
21 | CN1C(=O)/C(=C\c2cc(Br)cs2)c2ccccc21 | 9.61% (inactive) | 
22 | O=c1oc2cc(O)ccc2cc1-c1ccc(F)cc1 |  | 3.36 µM (active)
23 | COc1ccc(C(=O)N2CCCCC2C(=O)Nc2ccc(-n3nc(C)cc3C)cc2)o1 (centres undefined) |  | 23.8 µM (active)

Row | SMILES | max response, negative = inhibition | Potency
24 | O=C(CSc1nc2ccccc2o1)N/N=C/c1ccccc1C(=O)O |  | 26.7 µM (active)
25 | COc1ccc(NC(=O)CN2C(=O)NC(C)(c3ccccc3)C2=O)cn1 (centres undefined) | 2.84% (inactive) | 
26 | Cc1ccnc(NS(=O)(=O)c2ccc(NC(=O)c3ccc(S(=O)(=O)N4CCOCC4)cc3)cc2)n1 | -5.87% (inactive) | 
27 | CN(C)CCN1CCN(c2cc(-c3cccc(Cl)c3)nc3ccnn23)CC1 | -12.4% (inactive) | 
28 | NC(CSC(c1ccccc1)(c1ccccc1)c1ccc(-c2ccccc2)cc1)C(=O)O (centres undefined) | -12.6% (inactive) | 
29 | O=C(NCc1nnnn1-c1ccc(Cl)cc1)c1ccc2c(c1)OCO2 | -15.4% (inactive) | 
30 | CCNC(=S)Nc1ccc2c(c1)c(=O)n(C)n2Cc1ccc(Cl)cc1 |  | 21.2 µM (active)
31 | COc1cccc(CC(=O)OCC(=O)NCc2ccc3c(c2)OCO3)c1 | -5.11% (inactive) | 
32 | CC(=O)Nc1c(-c2ccc(C)cc2)nc2ccc(Cl)cn12 | -2.35% (inactive) | 
33 | CCOC(=O)N1CCN(C(c2ccnc3ccccc23)c2nnnn2-c2c(C)cccc2C)CC1 (centres undefined) | 6.16% (inactive) | 
34 | COc1ccc(Cn2c(=O)oc3ccccc32)cc1 | -4.16% (inactive) | 
35 | CCC(C)NC(=O)CCCc1ccccc1 (centres undefined) | -5.23% (inactive) | 
36 | Cc1ccc(S(=O)(=O)/N=C(/Nc2ccc3[nH]c(=O)[nH]c3c2)c2ccccc2)cc1 | -15.4% (inactive) | 
37 | COc1cc(/C=C/C(=O)Nc2ccc(OC)c(S(=O)(=O)N3CCOCC3)c2)ccc1OCC#N | -0.928% (inactive) | 
38 | O=CNc1cc(-c2ccc(C(=O)N3CCOCC3)cc2)cn2c(-c3ccc(F)cc3)cnc12 | -25.7% (inactive) | 
39 | O=C1c2ccccc2-c2ccccc2NC1O (centres undefined) | -5.82% (inactive) | 
40 | CN(CC(=O)Nc1ccc(F)cc1)C(=O)c1ccc(-c2ccc(Cl)cc2)o1 | -3.69% (inactive) | 
41 | O=C(NNc1cc(Cl)ccc1Cl)c1cccnc1Cl | 7.67% (inactive) | 
42 | CCCn1c(SCC(N)=O)nnc1C(C)C | -6.68% (inactive) | 
43 | Nc1nc(SCC(=O)Nc2ccc(Cl)c([N+](=O)[O-])c2)n[nH]1 | -3.6% (inactive) | 
44 | CCC(C(=O)NC(C)(C)C)n1c(-c2ccccc2)nc2ccccc21 (centres undefined) | 0.0436% (inactive) | 
45 | OCCN1CCN(c2ncnc3c2ncn3[C@H]2CN(Cc3ccco3)C[C@@H](CO)O2)CC1 | -11.1% (inactive) | 
46 | CCCNC(=O)c1cc(C2CCCCN2S(=O)(=O)c2cn(C)cn2)on1 (centres undefined) | -4.21% (inactive) | 

Row | SMILES | max response, negative = inhibition | Potency
47 | CC1(C(=O)NS(=O)(=O)c2ccc(Cl)cc2)CCN1C(=O)CC1CCCC1 (centres undefined) | -6.5% (inactive) | 
48 | Cc1ccc(S(=O)(=O)N2CC[C@H]3[C@@H](C2)C(=O)C[C@@H](c2ccccc2)N3S(=O)(=O)c2ccc(C)cc2)cc1 | -5.58% (inactive) | 
49 | COC(=O)c1ccc(NC(=O)C23CC4CC(C2)CC(n2cnc(Cl)n2)(C4)C3)cc1 |  | 23.8 µM (active)
50 | c1ccc(-c2cc3c(NCC4COc5ccccc5O4)ncnc3s2)cc1 (centres undefined) | -4.18% (inactive) | 
51 | CCN(CC)CCN(C)C(c1ccnc2ccccc12)c1nnnn1-c1ccc2c(c1)OCCO2 (centres undefined) | -13.1% (inactive) | 
52 | Cc1cc(N2C(=O)C(O)=C(C(=O)c3ccc(C)o3)C2c2ccc(OCc3ccccc3)cc2)no1 (centres undefined) |  | 21.2 µM (active)
53 | Cc1ccccc1S(=O)(=O)NC(=O)C1(C)CCN1C(=O)Cc1ccc(Cl)cc1Cl (centres undefined) | -14.1% (inactive) | 
54 | COc1cc2c(=O)n(C)c3ccccc3c2cc1OC | -8.91% (inactive) | 
55 | CCOc1ccc(C(=O)COC(=O)c2ccc(-n3cnnn3)cc2)cc1 | 2.47% (inactive) | 
56 | CC(=O)Nc1ccc(S(=O)(=O)NCCc2ccccc2)cc1 | 0.463% (inactive) | 
57 | COc1ccc(CNC(=O)COC(=O)c2c(C)nn(-c3ccccc3)c2C)cc1OC | -2.1% (inactive) | 
58 | CCc1nc2c(OCc3cccc(OC)c3)cccn2c1N(C)C(=O)C(C)C | -12% (inactive) | 
59 | Cc1ccc(S(=O)(=O)/N=S(\C)C(C)C)cc1 (centres undefined) |  | 26.7 µM (active)
60 | O=C1C(Cl)=C(Oc2ccccc2)C(=O)c2ccccc21 |  | 1.68 µM (active)
61 | O=C(CSc1nnc(-c2ccco2)n1-c1ccccc1)NCCc1ccccc1 | -10.6% (inactive) | 
62 | COc1ccc(/C=C(\C#N)C(=O)OCC(=O)N(C)C2CCS(=O)(=O)C2)cc1 (centres undefined) | -10.5% (inactive) | 
63 | O=C(NCc1ccc2c(c1)OCO2)c1cc(F)c(F)cc1Cl | -7.37% (inactive) | 
64 | COc1cc(/C=C2\C(=N)N3N=C(CC(=O)N4CCOCC4)SC3=NC2=O)cc(OC)c1OC | -14.2% (inactive) | 
65 | O=C(C1CC(=O)N(C2CCCCC2)C1)N1CCN(c2ccccc2)CC1 (centres undefined) | -15.5% (inactive) | 
66 | CCNC(=O)C1(C)CCCN1C(=O)c1ccc(N(C)C)cc1 (centres undefined) | -10.7% (inactive) | 
67 | O=C(CCCN1CCc2[nH]c3ccc(F)cc3c2C1)c1ccc(F)cc1 | -6.15% (inactive) | 
68 | CC1CCN(C(=S)c2cccc(O)c2)CC1 |  | 18.9 µM (active)
69 | Cc1cc(Cl)ccc1-c1nc(NCCN(C)C)nc2ccsc12 | -8.63% (inactive) | 

Row | SMILES | max response, negative = inhibition | Potency
70 | CCCCN1C(=O)C(CC(=O)NCc2cccs2)CC(C(=O)N2CCCCCC2)=C1C (centres undefined) | -3.48% (inactive) | 
71 | CC1CCC(NC(=O)CN(C)S(=O)(=O)c2ccc3c(c2)c(=O)n(C)c(=O)n3C)CC1 (centres undefined) |  | 18.9 µM (active)
72 | Cc1cccc(-c2cnc(C(O)c3cc(C)cc(C)c3)[nH]2)c1 (centres undefined) | -12% (inactive) | 
73 | CCn1cc(CCC(=O)NCc2ccc(F)cc2)c2ccccc21 |  | 23.8 µM (active)
74 | Cc1c(NC(=O)CSc2nnc(-c3cccnc3)n2N)c(=O)n(-c2ccccc2)n1C | -7.37% (inactive) | 
75 | CN1CCN(C(=O)c2ccc(-c3ccc(Br)cc3)o2)CC1 | -2.57% (inactive) | 
76 | O=C(CNC(=O)c1ccccc1)Oc1ccc([N+](=O)[O-])cc1 |  | 5.32 µM (active)
77 | O=C(Nc1cccc([N+](=O)[O-])c1)Nn1cnnc1 | -2.87% (inactive) | 
78 | CC1(C)CC(=O)C=C(c2ccc(COC(=O)c3cc(F)cc(F)c3)cc2)C1=O | -3.92% (inactive) | 
79 | COc1ccc(-c2[nH][nH]c(=O)c2NC(=O)c2ccc([N+](=O)[O-])cc2)cc1 | -12.4% (inactive) | 
80 | COc1cccc(CN2CCC(C(=O)NC(c3ccc4c(c3)OCO4)c3ccccn3)CC2)c1 (centres undefined) | 1.25% (inactive) | 
81 | Cc1ccc(OCc2nc(C#N)c(N3CCCC3)o2)cc1 |  | 5.32 µM (active)
82 | CCc1ccccc1NC(=O)CN1CCN(C(=O)c2cc(C3CC3)nn2-c2ccccc2)CC1 | 7.48% (inactive) | 
83 | COc1ccc(NC(=O)N(C)C[C@@H]2OCc3cn(nn3)CCCC(=O)N([C@H](C)CO)C[C@H]2C)c(OC)c1 | -13% (inactive) | 
84 | COc1ccc(-c2cn(-c3ccc(OC)cc3)c(=S)[nH]2)cc1 |  | 21.2 µM (active)
85 | CCCNC(=O)C1(C)CCCN(C(=O)c2cccc(OC(C)=O)c2C)C1 (centres undefined) | 2.94% (inactive) | 
86 | COc1ccccc1C(=O)Nc1ccc(C)c(S(=O)(=O)N2CCCCC2)c1 | -5.05% (inactive) | 
87 | Cc1ccc(Cc2c(-c3ccccc3)nc3ccc(Cl)cn23)cc1 | -1.42% (inactive) | 
88 | COc1ccc(C(=O)CSc2nccc(=O)[nH]2)cc1 | -2.62% (inactive) | 
89 | CCNC(=O)C1(C)CCCN(C(=O)c2c(C)noc2C)C1 (centres undefined) | -0.543% (inactive) | 
